# In PubChem BioAssay (NCATS):
# Records with an inconclusive call do not appear. A call without a number means that no potency is given here. The source made the active and inactive calls. Unless noted, calls come from the whole dose curve; as a rule, active = well fitted curve in the direction sought with a large enough effect; inconclusive = small, poorly fitted or top-dose-only effect, or another doubt; inactive = no such curve, though single readings can be large; an effect the other way counts as inactive or inconclusive.
# What was measured:
# [1] = P-glycoprotein substrates identified in KB-8-5-11 adenocarcinoma cell line, qHTS therapeutic library screen (AID 1346987); note: nearly all actives have a fitted effect of over 65% in size
# Outline: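 Compounds are pinned in dose-response onto KB-8-5-11 cells (500 cells/well, colchicine-free medium) and left 72 h at 37 degree C. CellTiter-Glo luminescence then yields AC50 values.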
# [2] = test system: Zika virus NS2B-NS3 protease (unlinked complex); test: Primary screen GU Rhodamine qHTS for Zika virus inhibitors: Unlinked NS2B-NS3 protease assay (AID 1347159); note: nearly all actives have a fitted effect of over 60% in size
# Outline: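 Enzyme 25 nM in Tris-HCl pH 8.0 + 0.01% Tween 20; compounds up to 114 microM, 15 min RT dark; + Rhod110 substrate 1.5 microM; read t0 and 15 min; delta fluorescence → % inhibition → 4-parameter Hill fit.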
# [3] = test system: Zika virus NS2B-NS3 protease (linked construct); test: Primary screen NINDS Rhodamine qHTS for Zika virus inhibitors (AID 1347160); note: nearly all actives have a fitted effect of over 55% in size
# Outline: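 Enzyme (25 nM, linked NS2B-NS3) was preincubated 15 min with compound in 10 mM Tris-HCl pH 8.0, 0.01% Tween 20. Rhodamine110 substrate (1.5 microM) was then added and fluorescence read at start and after 15 min.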
# [4] = biological target: Calcium and integrin-binding protein 1 (Homo sapiens) (UniProt Q99828); test: Primary qHTS for Identification of Calcium Integrin Binding Protein 1 (CIB1) Competitor (AID 1508620);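 note: GST tagged CIB1 binding a fluorescein labelled alphaIIb integrin peptide tracer; top concentration of the series differs between compounds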
# Chain of Calcium and integrin-binding protein 1 (Homo sapiens) (Q99828 whole entry, looked up): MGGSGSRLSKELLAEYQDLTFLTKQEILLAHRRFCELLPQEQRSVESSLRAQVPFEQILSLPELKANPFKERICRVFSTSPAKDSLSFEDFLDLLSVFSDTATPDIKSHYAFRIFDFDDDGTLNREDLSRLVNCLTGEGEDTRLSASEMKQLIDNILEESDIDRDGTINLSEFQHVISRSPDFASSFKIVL
# Outline: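 Fluorescence polarization competition: GST-tagged CIB1 (1 uM final) preincubated with compound 15 min at room temperature, then FITC-labelled alphaIIb peptide (100 nM final) added. After 15 min at room temperature, polarization read at Ex 480/Em 540.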
# [5] = biological target: Cytochrome P450 2D6 (Homo sapiens) (UniProt P10635); test: Cytochrome P450 family 2 subfamily D member 6 (CYP2D6) small molecule antagonists: luciferase biochemical (cell-free) qHTS assay (AID 1645840; active = well fitted curve in the direction sought with a large enough effect in the repeat runs; an effect the other way counts as inactive or inconclusive; note: potency is the fitted concentration of half-maximal effect; nearly all actives have a fitted effect of over 55% in size)
# Chain of Cytochrome P450 2D6 (Homo sapiens) (P10635 whole entry, looked up): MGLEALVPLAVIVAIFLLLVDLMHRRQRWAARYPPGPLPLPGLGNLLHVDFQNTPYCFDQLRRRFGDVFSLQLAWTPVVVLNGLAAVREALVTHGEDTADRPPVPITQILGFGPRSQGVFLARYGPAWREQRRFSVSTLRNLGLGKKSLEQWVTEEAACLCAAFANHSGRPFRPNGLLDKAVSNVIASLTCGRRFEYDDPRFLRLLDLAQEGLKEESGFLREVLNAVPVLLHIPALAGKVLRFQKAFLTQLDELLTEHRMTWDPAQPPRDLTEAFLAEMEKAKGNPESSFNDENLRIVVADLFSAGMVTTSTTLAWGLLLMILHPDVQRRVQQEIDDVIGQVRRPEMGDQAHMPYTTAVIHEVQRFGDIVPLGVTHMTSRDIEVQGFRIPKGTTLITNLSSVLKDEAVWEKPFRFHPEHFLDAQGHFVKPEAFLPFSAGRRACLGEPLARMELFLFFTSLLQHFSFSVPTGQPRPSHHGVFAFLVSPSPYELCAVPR
# Outline: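 P450-Glo CYP2D6 system: proluciferin substrate converted by enzyme to luciferin, read by luminescence proportional to activity. Enzyme-substrate mix with compound 10 min at room temperature, then NADPH regeneration 1 h before detection reagent.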
# [6] = biological target: Cytochrome P450 2C9 (Homo sapiens) (UniProt P11712); test: Cytochrome P450 family 2 subfamily C member 9 (CYP2C9) small molecule antagonists: luciferase biochemical (cell-free) qHTS assay (AID 1645842; active = well fitted curve in the direction sought with a large enough effect in the repeat runs; an effect the other way counts as inactive or inconclusive; note: potency is the fitted concentration of half-maximal effect; nearly all actives have a fitted effect of over 55% in size)
# Chain of Cytochrome P450 2C9 (Homo sapiens) (P11712 whole entry, looked up): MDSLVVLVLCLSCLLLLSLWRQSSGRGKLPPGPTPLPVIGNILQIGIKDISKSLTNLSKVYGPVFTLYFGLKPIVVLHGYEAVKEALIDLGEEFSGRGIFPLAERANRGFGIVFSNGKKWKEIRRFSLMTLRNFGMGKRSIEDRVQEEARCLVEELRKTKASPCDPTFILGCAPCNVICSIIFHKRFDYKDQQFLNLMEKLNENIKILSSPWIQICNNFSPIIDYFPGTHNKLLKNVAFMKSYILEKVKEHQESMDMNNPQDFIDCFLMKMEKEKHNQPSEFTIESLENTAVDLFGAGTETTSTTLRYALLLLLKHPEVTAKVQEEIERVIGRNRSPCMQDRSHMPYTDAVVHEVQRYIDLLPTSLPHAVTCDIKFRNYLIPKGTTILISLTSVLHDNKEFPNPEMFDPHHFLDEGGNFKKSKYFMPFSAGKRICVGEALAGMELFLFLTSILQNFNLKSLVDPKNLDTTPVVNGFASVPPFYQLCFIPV
# Outline: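 P450-Glo CYP2C9 system: proluciferin substrate with enzyme in mix containing 0.4% BSA, 10 min at room temperature, then NADPH regeneration solution added and incubated 1 h at 37C. Detection reagent stopped reaction; luminescence read after 20 min as RLU.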
# [7] = biological target: Catechol O-methyltransferase (Homo sapiens) (UniProt P21964); test: Confirmatory Screen for Target Class Profiling of Small Molecule Inhibitors of Methyltransferases (AID 1745852); details: MTase-Glo luminescence, SAH detection, recombinant enzyme; measured here: COMT max response; stronger effect = lower value
# Chain of Catechol O-methyltransferase (Homo sapiens) (P21964 whole entry, looked up): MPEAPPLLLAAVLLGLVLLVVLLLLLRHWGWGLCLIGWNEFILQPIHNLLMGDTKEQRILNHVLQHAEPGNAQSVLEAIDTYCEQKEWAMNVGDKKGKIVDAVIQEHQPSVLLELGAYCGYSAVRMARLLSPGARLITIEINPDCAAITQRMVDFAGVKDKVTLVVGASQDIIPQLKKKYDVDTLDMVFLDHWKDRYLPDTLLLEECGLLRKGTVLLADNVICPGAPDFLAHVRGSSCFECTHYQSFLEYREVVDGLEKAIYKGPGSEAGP
# [8] = biological target: Guanidinoacetate N-methyltransferase (Homo sapiens) (UniProt Q14353); test: as above; details: activity change, negative = inhibition: at 57.3 µM (top of the series) unless noted
# [9] = biological target: Nicotinamide N-methyltransferase (Homo sapiens) (UniProt P40261); test: as above; details: MTase-Glo luminescence, SAH detection, recombinant enzyme; measured here: NNMT max response; stronger effect = lower value
# Chain of Nicotinamide N-methyltransferase (Homo sapiens) (P40261 whole entry, looked up): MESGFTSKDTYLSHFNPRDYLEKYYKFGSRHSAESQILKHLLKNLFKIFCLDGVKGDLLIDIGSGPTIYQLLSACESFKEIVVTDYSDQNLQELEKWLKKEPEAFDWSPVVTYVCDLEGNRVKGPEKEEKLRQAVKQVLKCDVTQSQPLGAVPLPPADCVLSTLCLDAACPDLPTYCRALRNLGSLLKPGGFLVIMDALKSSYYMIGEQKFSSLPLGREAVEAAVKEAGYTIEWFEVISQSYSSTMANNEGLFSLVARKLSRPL
# [10] = biological target: Phenylethanolamine N-methyltransferase (Homo sapiens) (UniProt P11086); test: as above; details: MTase-Glo luminescence, SAH detection, recombinant enzyme; measured here: PNMT max response; stronger effect = lower value
# Chain of Phenylethanolamine N-methyltransferase (Homo sapiens) (P11086 whole entry, looked up): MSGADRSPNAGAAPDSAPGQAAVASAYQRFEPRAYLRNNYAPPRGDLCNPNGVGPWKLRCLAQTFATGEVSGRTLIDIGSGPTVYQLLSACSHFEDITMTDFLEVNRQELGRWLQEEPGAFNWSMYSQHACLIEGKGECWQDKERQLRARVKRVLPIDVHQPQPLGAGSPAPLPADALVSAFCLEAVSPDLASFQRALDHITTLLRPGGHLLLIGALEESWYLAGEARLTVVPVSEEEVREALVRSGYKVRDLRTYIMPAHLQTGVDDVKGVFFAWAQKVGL
# [11] = biological target: Glutathione peroxidase 1 (Homo sapiens) (UniProt P07203); test: Primary qHTS Assay for Inhibitors of Recombinant Selenoprotein Glutathione Peroxidase 1 (GPX1) (AID 1845191); note: nearly all actives have a fitted effect of over 65% in size
# Chain of Glutathione peroxidase 1 (Homo sapiens) (P07203 whole entry, looked up): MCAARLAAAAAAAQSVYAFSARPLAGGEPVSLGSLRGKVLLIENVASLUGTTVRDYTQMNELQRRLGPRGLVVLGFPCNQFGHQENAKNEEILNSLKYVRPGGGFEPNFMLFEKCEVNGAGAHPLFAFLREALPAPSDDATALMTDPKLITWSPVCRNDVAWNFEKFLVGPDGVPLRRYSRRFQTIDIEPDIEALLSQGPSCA
# Outline: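 GR-coupled readout: NADPH consumption tracked by fluorescence, ex 340/em 450 nm, at t=0 and after 15 min at RT. Final mix 10 nM GPX1, 1 mM GSH, 0.5 mM CHP, 0.5 mM NADPH, 100 nM GR, 0.01% BSA, following 30 min enzyme–compound preincubation.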
# [12] = biological target: Phospholipid hydroperoxide glutathione peroxidase GPX4 (Homo sapiens) (UniProt P36969); test: Primary qHTS Assay for Inhibitors of Recombinant Selenoprotein Glutathione Peroxidase 4 (GPX4) (AID 1845192); note: nearly all actives have a fitted effect of over 65% in size
# Chain of Phospholipid hydroperoxide glutathione peroxidase GPX4 (Homo sapiens) (P36969 whole entry, looked up): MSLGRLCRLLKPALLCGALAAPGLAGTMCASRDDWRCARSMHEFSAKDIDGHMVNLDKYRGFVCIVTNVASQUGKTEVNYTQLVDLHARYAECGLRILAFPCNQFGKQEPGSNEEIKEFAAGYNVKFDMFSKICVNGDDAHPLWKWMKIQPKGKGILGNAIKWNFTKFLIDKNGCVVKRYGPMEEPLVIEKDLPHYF
# Outline: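 Steps: GPX4 plus compound, 30 min RT; add GR/GSH/NADPH master mix; start with cumene hydroperoxide; read 340/450 nm fluorescence at 0 and 15 min. Finals were 200 nM GPX4, 1 mM GSH, 0.5 mM CHP, 0.5 mM NADPH, 100 nM GR.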
# [13] = biological target: Luciferin 4-monooxygenase (Photinus pyralis) (UniProt P08659); test: Primary firefly luciferase (FLuc) qHTS assay for identification of artifact compounds. (AID 1845220); details: outcome: dose series up to 54.1 µM unless noted; note: nearly all actives have a fitted effect of over 60% in size
# Outline: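 Enzymatic FLuc inhibition assay: compounds pre-exposed to luciferin/ATP (10 uM each) for 15 min, then purified P. pyralis enzyme at 10 nM added. Read-out: luminescence at 5 min.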
# [14] = Primary fluorescence-based thiol-reactive (MSTI) qHTS assay for identification of artifact compounds. (AID 1845221);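 note: thiol-reactive compounds lower the probe fluorescence signal; nearly all actives have a fitted effect of over 65% in size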
# Outline: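 Curve-fitted percent inhibition (4-parameter Hill) derived from fluorescence, Ex 525/Em 598 nm, scaled with Acetyl-MSTI and MSTI; 1 h incubation at room temperature.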
# [15] = test system: Nanoluciferase (engineered Oplophorus gracilirostris luciferase); test: Primary Nanoluciferase (NLuc) qHTS assay for identification of artifact compounds. (AID 1845222);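 note: NLuc secreted into diluted conditioned medium of S16 cells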
# Outline: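 S16 cell supernatant NLuc, 1:55; cpds qHTS; 15 min RT dark; Nano-Glo substrate 1:100, 5 min; luminescence; Hill fit of % inhibition.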
# [16] = Primary redox qHTS assay for identification of artifact compounds. (AID 1845223)
# Outline: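 Redox-cycling detection via DTT (250 uM final) oxidation coupled to Amplex Red (25 uM)/HRP (250 mU/mL) in HBSS. 15 min preincubation plus 30 min after DTT, room temperature. Ex/Em 525/598 nm; 4-parameter Hill fit against DMSO and 10 uM DA3003.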
# [17] = test system: KB-3-1; test: Cytotoxic Profiling of Annotated Libraries Using Quantitative High-Throughput Screening (AID 1296008); details: Five cell lines viability, CellTiter-Glo ATP luminescence, 48-72 h; max response: stronger effect = lower value; note: nearly all actives have a fitted effect of over 60% in size
# Outline: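 Cells exposed to compounds for 48 or 72 hr at 37 degrees Celsius. Viability read as ATP-coupled luminescence with CellTiter-Glo after 10 min at room temperature.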
# [18] = test system: CAOV3; test: Primary qHTS to identify gynecologic anti-cancer compounds using libraries of approved drugs and bioactive compounds (AID 1345084); details: Gynecologic cancer cell panel viability, ATPlite luminescence, 48 h; series mostly up to 57.5 µM; note: nearly all actives have a fitted effect of over 55% in size
# Outline: (§1)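 Cytotoxicity screen measuring ATP content by luciferase luminescence. Each compound is applied at five concentrations for 48 h at 37 C with 5% CO2.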
# [19] = test system: CASKI; test: as above; details: Gynecologic cancer cell panel viability, ATPlite luminescence, 48 h; series mostly up to 57.5 µM
# Outline: as §1
# [20] = test system: Es-2; test: as above; details: Gynecologic cancer cell panel viability, ATPlite luminescence, 48 h; series mostly up to 57.5 µM
# Outline: as §1
# [21] = test system: HeLa; test: as above; details: Gynecologic cancer cell panel viability, ATPlite luminescence, 48 h; series mostly up to 57.5 µM
# Outline: as §1
# [22] = test system: Hek293T; test: as above; details: Gynecologic cancer cell panel viability, ATPlite luminescence, 48 h, control line for the selectivity index; series mostly up to 57.5 µM
# Outline: as §1
# [23] = test system: JEG-3; test: as above; details: Gynecologic cancer cell panel viability, ATPlite luminescence, 48 h; series mostly up to 57.5 µM
# Outline: as §1
# [24] = test system: OV90; test: as above; details: Gynecologic cancer cell panel viability, ATPlite luminescence, 48 h; series mostly up to 57.5 µM
# Outline: as §1
# [25] = test system: PA-1; test: as above; details: Gynecologic cancer cell panel viability, ATPlite luminescence, 48 h; series mostly up to 57.5 µM
# Outline: as §1
# [26] = test system: SKOV3; test: as above; details: Gynecologic cancer cell panel viability, ATPlite luminescence, 48 h; series mostly up to 57.5 µM
# Outline: as §1
# [27] = test system: Tov112D; test: as above; details: Gynecologic cancer cell panel viability, ATPlite luminescence, 48 h; series mostly up to 57.5 µM
# Outline: as §1
structure (smiles),measurement,setting,value
N#Cc1ccc(N2CCN(C(=O)COc3ccc4[nH]cc(CCN)c4c3)CC2)cc1,Potency,[1],inactive
same,Potency,[2],inactive
same,Potency,[3],inactive
same,Potency,[4],inactive
same,Potency,[5],19 µM (active)
same,Potency,[6],1.69 µM (active)
same,activity,[7],-2.1%
same,"activity change, negative = inhibition",[8],0.371%
same,activity,[9],2.26%
same,activity,[10],2.22%
same,Potency,[11],inactive
same,Potency,[12],inactive
same,outcome,[13],inactive
same,Potency,[14],inactive
same,Potency,[15],inactive
same,Potency,[16],inactive
same,max response,[17],-19.2% (inactive)
same,Potency,[18],inactive
same,Potency,[19],inactive
same,Potency,[20],inactive
same,Potency,[21],inactive
same,Potency,[22],inactive
same,Potency,[23],inactive
same,Potency,[24],inactive
same,Potency,[25],inactive
same,Potency,[26],inactive
same,Potency,[27],inactive
